A number with no mark means an inactive call. Inconclusive results are not listed. Where a call stands in place of a potency, no number is given. The source made the active and inactive calls. Unless noted, calls follow the shape of the dose curve; as a rule, active = well fitted curve in the direction sought with a large enough effect in the repeat runs; inconclusive = weak or mixed curves; inactive = no such curve, though single readings can be large; an effect the other way counts as inactive or inconclusive.
Tests used:
[1] = qHTS assay to identify small molecule agonists of H2AX (AID 1224845; active = well fitted activation curve with a large enough effect in the signal ratio in the repeat runs, not every such curve was filed as active; the % refers to the signal ratio)
Outline: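 Wild-type CHO-K1 cells, plated overnight, exposed 3hr at 37C to 15 concentrations (0.76% DMSO final). Lysed, then HTRF anti-pH2AX (S139) cryptate and anti-H2AX-d2 antibodies, 24 hr room temperature; 665/620 nm emission read.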

[2] = qHTS assay to identify small molecule agonists of the hypoxia (HIF-1) signaling pathway (AID 1224846; active = well fitted activation curve with a large enough effect in the signal ratio in the repeat runs, not every such curve was filed as active; the % refers to the signal ratio)
Outline: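 Steps: seed ME-180 HRE-bla cells (2,000/well, 0.5% dialyzed FBS); incubate 5 hrs at 37C; pin-transfer compounds or DMSO; incubate 17 hrs; add LiveBLAzer B/G substrate CCF4-AM; measure reporter activation by FRET.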

[3] = qHTS assay to identify small molecule agonists of H2AX - cell viability counter screen (AID 1224847; calls by dose curve; also: nearly all actives have a fitted effect of over 30% in size; also: potency is read from the fitted curve at half-maximal effect)
Outline: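 Viability of CHO-K1 (wild type) cells after 3 hr compound exposure was measured by CellTiter-Glo luminescence.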

[4] = qHTS RealTime-Glo MT Cell Viability Assay in HepG2 cells - 24 hour (AID 1224867); also: nearly all actives have a fitted effect of over 50% in size
Outline: (§1)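 Cells + NanoLuc/prosubstrate dispensed (600 cells/well) → 5 h at 37 C/5% CO2 → compounds in DMSO transferred → 40 h incubation at 37 C, luminescence read at 0, 8, 16, 24, 32, 40 h.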

[5] = qHTS RealTime-Glo MT Cell Viability Assay in HEK293 cells - 32 hour (AID 1224868); also: nearly all actives have a fitted effect of over 50% in size; also: potency is read from the fitted curve at half-maximal effect
Outline: (§2)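 Tox21 10K qHTS, HEK293, 600 cells/well, RealTime-Glo reagent co-dispensed with cells; 5 h preincubation, compound by pintool, 37 C, luminescence at 0–40 h.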

[6] = A CellTox Green Cytotoxicity Assay to monitor cytotoxicity in HEK293 cells - 0 hour (AID 1224869); also: nearly all actives have a fitted effect of over 50% in size
Outline: (§3)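 Cytotoxicity was tracked continuously in HEK293 cells by a DNA-binding dye excluded from viable cells. Compounds were transferred in DMSO 5 h after seeding; fluorescence was recorded at intervals up to 40 h.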

[7] = qHTS RealTime-Glo MT Cell Viability Assay in HepG2 cells - 40 hour (AID 1224870); also: nearly all actives have a fitted effect of over 50% in size
Outline: (§4)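 HepG2 cells (600/well) mixed with RealTime-Glo MT reagent, settled 5 h at 37 C/5% CO2 before compound addition. Nonlytic NanoLuc luminescence from viable-cell prosubstrate reduction read repeatedly during 40 h treatment at 37 C.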

[8] = A CellTox Green Cytotoxicity Assay to monitor cytotoxicity in HEK293 cells - 40 hour (AID 1224871); also: nearly all actives have a fitted effect of over 45% in size
Outline: as §3

[9] = qHTS RealTime-Glo MT Cell Viability Assay in HEK293 cells - 16 hour (AID 1224872)
Outline: as §2

[10] = qHTS RealTime-Glo MT Cell Viability Assay in HEK293 cells - 40 hour (AID 1224874); settings: RealTime-Glo luminescence; max response: active compounds read low; also: nearly all actives have a fitted effect of over 50% in size; also: potency is read from the fitted curve at half-maximal effect
Outline: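 Nonlytic bioluminescent viability monitoring. HEK293 at 600 cells/well with reagent; 5 h settle; compound transfer by pintool; plates held at 37 C and read at set time points.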

[11] = A CellTox Green Cytotoxicity Assay to monitor cytotoxicity in HepG2 cells - 16 hour (AID 1224876); also: nearly all actives have a fitted effect of over 45% in size
Outline: (§5)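 Real-time, homogeneous cytotoxicity readout: dead-cell DNA staining by CellTox Green in HepG2 monolayers, fluorescence measured at timed intervals up to 40 h of continuous compound exposure.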

[12] = qHTS RealTime-Glo MT Cell Viability Assay in HepG2 cells - 32 hour (AID 1224877); also: nearly all actives have a fitted effect of over 55% in size
Outline: as §1

[13] = A CellTox Green Cytotoxicity Assay to monitor cytotoxicity in HepG2 cells - 24 hour (AID 1224878); also: nearly all actives have a fitted effect of over 45% in size
Outline: as §5

[14] = A CellTox Green Cytotoxicity Assay to monitor cytotoxicity in HepG2 cells - 40 hour (AID 1224879); also: nearly all actives have a fitted effect of over 40% in size
Outline: as §5

[15] = qHTS assay to identify small molecule agonists of the hypoxia (HIF-1) signaling pathway - cell viability counter screen (AID 1224844; calls by dose curve; also: nearly all actives have a fitted effect of over 50% in size; also: potency is read from the fitted curve at half-maximal effect)
Outline: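 Tox21 10K compounds were added to HRE-bla ME-180 cells (0.5% dialyzed FBS) and incubated 17 hrs at 37C; ATP-based CellTiter-Glo luminescence then reported cell viability in the same wells.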

[16] = qHTS RealTime-Glo MT Cell Viability Assay in HepG2 cells - 8 hour (AID 1224873); also: nearly all actives have a fitted effect of over 55% in size
Outline: as §4

[17] = A CellTox Green Cytotoxicity Assay to monitor cytotoxicity in HEK293 cells - 24 hour (AID 1224875); also: nearly all actives have a fitted effect of over 45% in size
Outline: as §3

[18] = qHTS assay to identify small molecule antagonists of the estrogen related receptor (ERR) signaling pathway from Tox21 library (AID 1224848); also: nearly all actives have a fitted effect of over 50% in size
Outline: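 ERR reporter cell line (from NTP) seeded 2,000 cells/well, rested 6 h at 37 C/5% CO2, then pin-dosed with compounds in DMSO. After 18 h at 37 C, ONE-Glo added; luminescence read after 30 min at room temperature.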

[19] = qHTS assay to identify small molecule agonists of the estrogen related receptor (ERR) signaling pathway from Tox21 library (AID 1224849; calls by dose curve; also: nearly all actives have a fitted effect of over 15% in size); settings: ERR reporter cell line, ONE-Glo luciferase, 18 h; at 92.4 µM (top of the series) unless noted
Outline: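 Agonist signal is luciferase luminescence from an ERR reporter cell line treated 18 h at 37 C with DMSO-dissolved compounds, read 30 min after ONE-Glo addition at room temperature.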

Compound	outcome [1]	outcome [2]	Potency [3]	outcome [4]	Potency [5]	Potency [6]	Potency [7]	Potency [8]	Potency [9]	max response [10]	Potency [11]	Potency [12]	Potency [13]	Potency [14]	Potency [15]	outcome [16]	Potency [10]	Potency [17]	Potency [18]	activity change, positive = activation [19]
COc1cc(C)cc(O)c1	inactive	inactive	inactive	inactive	inactive	inactive	inactive	inactive	inactive	-14.5%	inactive	inactive	inactive	inactive						
C/C=C1\C(=O)C[C@H]2[C@@H]3CCC4=CC(=O)CC[C@]4(C)[C@H]3CC[C@]12C	inactive		55.5 µM (active)	inactive	21.4 µM (active)	inactive					inactive	inactive	inactive	inactive	inactive	inactive	21.4 µM (active)	inactive		
OCCCCCCO	inactive		inactive	inactive	inactive	inactive		inactive	inactive	-17.6%	inactive	inactive	inactive	inactive	inactive	inactive		inactive		
C1=C\CC/C=C\CC/C=C\CC/1		inactive	inactive	inactive	inactive	inactive	inactive	inactive	inactive	24.2%	inactive	inactive	inactive	inactive		inactive		inactive	inactive	2.93%
Oc1ccc2c(c1)OC[C@@H](N1CCC(O)(c3ccc(F)cc3)CC1)[C@H]2O	inactive	inactive	inactive	inactive	inactive	inactive	inactive	inactive	inactive	-13.9%	inactive	inactive	inactive	inactive		inactive		inactive	inactive	111% [at 42.5 µM] (active)
Nc1[nH]c(=O)ncc1F	inactive		inactive	inactive		inactive	inactive	inactive	inactive	0.113%	inactive	inactive	inactive	inactive	inactive	inactive			inactive	-0.92% [at 42.5 µM]
CC/C=C\CCCCO		inactive	inactive	inactive	inactive	inactive	inactive	inactive	inactive	1.83%	inactive	inactive			inactive	inactive		inactive		
c1ccc(SCCSc2ccccc2)cc1	inactive		inactive	inactive	inactive		inactive	inactive	inactive	6.54%	inactive	inactive	inactive	inactive		inactive		inactive	inactive	69.4% (active)
CCCCOCC(C)OCC(C)O (configuration not stated)		inactive	inactive	inactive	inactive		inactive	inactive	inactive	2.63%	inactive	inactive	inactive	inactive	inactive	inactive		inactive		
O=C(O)/C=C/c1ccc(/C=C/C(=O)O)cc1	inactive		inactive	inactive	inactive	inactive	inactive	inactive	inactive	3.8%	inactive	inactive	inactive	inactive	inactive			inactive		
COc1cc(C(=O)N2CCOCC2)cc(OC)c1OC	inactive	inactive	inactive	inactive		inactive	inactive	inactive	inactive	11.2%	inactive	inactive	inactive	inactive	inactive	inactive		inactive		
Cc1c(C)n(CCN(C)C)c2ccc(C(=O)OCCN(C)C)cc12	inactive		inactive	inactive		inactive	inactive	inactive	inactive		inactive	inactive	inactive	inactive		inactive		inactive	inactive	-20.1% [at 42.5 µM]
O=C(O)/C=C/c1ccc(Cn2ccnc2)cc1	inactive		inactive	inactive	inactive	inactive	inactive	inactive		2.89%	inactive	inactive	inactive	inactive	inactive			inactive		
CCOC(=O)Cn1c(=O)sc2cccc(Cl)c21	inactive		inactive		inactive	inactive	inactive	inactive	inactive	-10.9%	inactive		inactive	inactive	inactive			inactive	inactive	-12%
O=C(O)Cc1cc(I)c(Oc2cc(I)c(O)c(I)c2)c(I)c1			inactive	inactive		inactive	inactive			1.65%	inactive	inactive	inactive	inactive	24.1 µM (active)	inactive				
CCCCCCCCCCCl		inactive	inactive	inactive	inactive	inactive	inactive	inactive		6.94%	inactive	inactive	inactive	inactive	inactive	inactive		inactive	inactive	0.564%
C=C[Si](OC)(OC)OC	inactive	inactive	inactive	inactive	inactive		inactive	inactive	inactive	16.1%	inactive		inactive	inactive	inactive	inactive		inactive		
CC(CCO)CCCC(C)(C)O (configuration not stated)	inactive	inactive	inactive	inactive		inactive		inactive		-6.84%	inactive	inactive	inactive	inactive	inactive	inactive		inactive		
CC(C)CCOC(=O)CC(C)C	inactive	inactive	inactive	inactive	inactive		inactive		inactive	14.4%	inactive	inactive	inactive	inactive	inactive					
CC(C)=CCC/C(C)=C/C(=O)O	inactive	inactive	inactive	inactive	inactive	inactive	inactive	inactive		0.0826%	inactive	inactive						inactive		
NC1CCN(c2cccc(Cl)n2)CC1	inactive		inactive	inactive	inactive		inactive	inactive	inactive	-1.03%	inactive	inactive	inactive	inactive	inactive	inactive		inactive		
O=c1[nH]c(=O)n([C@H]2O[C@H](CO)[C@@H](O)[C@@H]2O)cc1/C=C\Br			inactive	inactive	inactive		inactive	inactive	inactive	3.79%	inactive	inactive	inactive	inactive	inactive			inactive		
O=[N+]([O-])c1ccc(Oc2ccc([N+](=O)[O-])cc2)cc1			inactive	inactive		inactive	inactive	inactive			inactive	inactive	inactive	inactive	inactive	inactive		inactive	inactive	-4.74%

From PubChem BioAssay (Tox21)
